This is an account of results in PubChem BioAssay (EPA / NIEHS).

Each structure is given as a SMILES string. Inconclusive results are not listed. Some compounds were tested as several samples or in several runs, with calls that do not always agree. Active and inactive are the calls of the source. How the source made its calls: active means hit-call score of the fitted dose curve at least 0.9, where 1 is the maximum; inconclusive means response in the unintended direction; inactive means score below 0.9.

The nature of the assay: Tanguay_ZF_120hpf_JAW_legacy: (Legacy) Oregon State University Tanguay Lab 120 Hour Post-fertilization zebrafish Assay for Jaw Malformation (AID 2283638).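 On AC50: active means more embryos with jaw malformation than DMSO controls.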 In short, it runs like this: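 Binary jaw-malformation calls at 120 hpf by brightfield imaging; DMSO (0.64% v/v) = baseline. Embryos: 5D wild-type, pronase-dechorionated, one per well from 6 hpf, static exposure, 28C, sealed, dark.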
`CCOP(=S)(OCC)Oc1nc(Cl)c(Cl)cc1Cl`: the result was inactive.
Same read-out and setting: in the case of `CCC(C)(C)c1ccc(O)c(C(C)(C)CC)c1` it was “inactive”; in that of `Cn1sc(Cl)cc1=O`, “inactive”; in that of `O=c1[nH]c(=O)[nH]c(=O)[nH]1`, “inactive”.
On the same count and under the same terms, in the case of `Oc1cccc2cccnc12` it was “inactive”; in that of `O=C(O)C(Cl)(Cl)Cl`, “inactive”.
Same read-out and setting: as for `CC12CC1(C)C(=O)N(c1cc(Cl)cc(Cl)c1)C2=O` (configuration not stated), the entry is “inactive”; as for `O=C(O)C(F)(F)C(F)(F)C(F)(F)C(F)(F)C(F)(F)C(F)(F)C(F)(F)C(F)(F)C(F)(F)C(F)(F)F`, “inactive”.
For the compound `CCCCCCCCc1ccc(O)cc1`, the result was inactive.
Still for that read-out and setting: in the case of `O=C(Nc1ccc2[nH]ccc2c1)c1cc2cc(F)ccc2n1Cc1cccc(F)c1` it was “inactive”.
The AC50 is the concentration at which the activity in the assay is half-maximal. Take `COc1cc(-c2ccc(N)c(OC)c2)ccc1N`: the concentration at half-maximal activity (AC50) was 47 µM (active) and the call was inactive.
On to `C=C(C)C(=O)[O][Sn]([CH2]CCC)([CH2]CCC)[CH2]CCC`, for which the call was inactive.
Still for that read-out and setting: as for `C[C@@H]1C[C@@H]([C@H](O)CC2CC(=O)NC(=O)C2)C(=O)[C@@H](C)C1`, the entry is “inactive”.
On the same count and under the same terms, as for `CC(C)(c1ccccc1)c1ccc(O)c(C(C)(C)c2ccccc2)c1`, the entry is “inactive”.
Same read-out and setting: as for `CCOP(=S)(OCC)SCSP(=S)(OCC)OCC`, the entry is “inactive”; as for `CC(=O)[O][Hg][c]1ccccc1`, “inactive”.
`CN(C)N=O`: the compound was classed as inactive.
On to `C=CC(=O)OCCCCCC(C)C`, for which the outcome was inactive.
In the case of `CCC(=O)C(CC(C)N(C)C)(c1ccccc1)c1ccccc1` (configuration not stated), the AC50 was 34.4 µM (active).
On the same count and under the same terms, in the case of `O=C1C2(Cl)C3(Cl)C4(Cl)C(Cl)(Cl)C5(Cl)C3(Cl)C1(Cl)C5(Cl)C24Cl` (configuration not stated) it was 8.93 µM (active).
As for `C[C@]12CCC(=O)C[C@@H]1CC[C@@H]1[C@@H]2CC[C@]2(C)[C@@H](O)CC[C@@H]12`, the result was inactive.
